# High-throughput results deposited in PubChem by several laboratories.
# Most compounds without a hit are left out; they make up all but 12% or so of the library.
# Arbovirus anti: blocks arbovirus infection; arbovirus infection cell-based antiviral screen; AID 1251; inhibition, % at 10 µM; 0.37% of 200,000 active; in the data active = inhibition above about 30%
# CHOP inh: inhibitors of CHOP induction in ER stress response. CHO-K1 CHOP-promoter luciferase, tunicamycin-induced, 15-18 h. inhibition, % at 10 µM. 3.8% of 220,000 active;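 active = compounds that reduced the stress-induced luciferase reporter signal by more than about 70% of percent inhibition, limit read from the data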
# Lmaj promast: reduces viability of Leishmania major promastigotes; resazurin fluorescence viability; inhibition, % at 10 µM; 9% of 200,000 active; AID 1063; in the data active = inhibition above about 50%;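 also: promastigotes grown with compound for 44 hours at 28 °C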
# WT yeast gro inh: growth inhibition of WT yeast, mitochondrial fusion screen; mitochondrial fusion phenotypic screen, WT strain; inhibition, % at 10 µM; 2.1% of 190,000 active; in the data active = inhibition above about 58%; tested in S. cerevisiae
# Hits are given with their value; . = inactive; / = not tested or not shown.
SMILES,Arbovirus anti,CHOP inh,Lmaj promast,WT yeast gro inh
CCCCCOc1ccc(C(=O)NC(CCC)C(=O)O)cc1 (stereo not given),.,.,.,.
CC1CC(C)CN(C(=S)Nc2ccc(OC(F)F)cc2)C1 (stereo not given),.,.,85,.
Cc1ccc(CC2CC(=O)N(CCc3ccc4c(c3)OCO4)C2=O)cc1 (stereo not given),.,.,60,.
COCCNCCOCCOc1ccc(Cl)c(C)c1,.,.,100,.
CCn1c(C)cc(/C=C2\SC(=O)N(CC(=O)Nc3ccc(C)c(C)c3)C2=O)c1C,.,93,.,.
Cc1ccc(/C=C2\SC(=S)N(CC(=O)Nc3cccnc3)C2=O)cc1,.,86.2,.,.
c1ccc2c(c1)oc1c(NCC3CCCO3)ncnc12 (stereo not given),.,.,.,.
Cn1c(=O)[nH]c(=O)c2c1nc(N1CCCCCC1)n2CCCSc1nnnn1-c1ccccc1,.,.,.,.
COc1ccc2nccc(C(N)=O)c2c1,/,.,/,/
Cc1cc(C)cc(NC(=O)N(CCC#N)Cc2cccs2)c1,/,.,/,/
CNC(=S)N(CCc1c(C)[nH]c2ccc(C)cc12)Cc1cccs1,.,.,.,65
COc1ccccc1C1CC(c2cccs2)=Nc2ccccc2S1 (stereo not given),.,84.0,.,.
CN1CCC(N(C)C(=S)Nc2ccc(SC(F)F)cc2)CC1,.,.,76,.
CCN(CC)CCn1c(=N)n(CC(O)COc2ccccc2)c2ccccc21 (stereo not given),/,.,/,/
COC(=O)c1ccc(C(=O)OC)c(NC(=O)COC(=O)C2CC2C)c1 (stereo not given),.,.,76,/
N=c1c2c(ncn1CCCO)Oc1ccc3ccccc3c1C2c1ccccc1 (stereo not given),/,.,/,/
CCNC(=O)NC(=O)C(C)OC(=O)C1CCN(S(=O)(=O)c2ccc(C)c(C)c2)CC1 (stereo not given),.,.,.,.
O=C(Nc1ccc(-c2nc3ccc(NC(=O)c4cccs4)cc3[nH]2)cc1)c1cccs1,.,.,.,.
N#CNC1=NCN(Cc2ccccc2)CN1,.,.,.,.
COC(=O)c1ccc(C(=O)OC)c(NC(=O)CSc2cccc[n+]2[O-])c1,.,.,98,.
Cc1nnc(N)s1,/,.,/,/
COc1cc(C(=O)OC2CC3CCC2(C)C3(C)C)ccc1OC(C)=O (stereo not given),.,.,.,73
CC[C@H](C)[C@H](NC(N)=O)C(=O)Nc1ccc(OC)c(Cl)c1,.,.,.,.
CCOc1ccc(CCNC(=O)c2ccc(CNS(=O)(=O)c3ccccc3)cc2)cc1OCC,.,.,53,.
O=C(Nc1nc2ccccc2[nH]1)c1ccc(F)c(S(=O)(=O)N2CCOCC2)c1,.,.,.,.
SMILES,Arbovirus anti,CHOP inh,Lmaj promast,WT yeast gro inh
O=C(c1ccccc1)C(CCC(CN1CCOCC1)C(=O)c1ccccc1)CN1CCOCC1 (stereo not given),.,97.9,100.5,.
CC(C)(CC(=O)N1CCN(c2ccc(Cl)cc2)CC1)CC1=NS(=O)(=O)c2ccccc2N1,.,71,.,.
CC1(C)C=Cc2c(c3c(c4c(=O)c(-c5ccc(O)cc5)coc24)OC(C)(C)CC3)O1,.,92,.,71
O=C(CSc1cccc(C(F)(F)F)c1)N1CCN(S(=O)(=O)c2ccccc2)CC1,.,81,.,.
C/C(=C\C(=O)c1ccc(C)cc1)Nc1cccc(O)c1,.,94,.,.
Cc1ccc(NC(=O)c2sc3ccccc3c2Cl)nc1,.,94,.,.
COc1ccc(SCC(=O)Nc2ccc(N3CCN(C)CC3)c(F)c2)cc1,.,.,94.0,.
Cc1ccc(NC(=O)CN2C(=O)S/C(=C\C(=O)Nc3ccc(Cl)cc3)C2=O)cc1,.,.,63,.
O=C1CCC2S/C(=C/Nc3ccc(C(F)(F)F)cc3)C(=O)N12 (stereo not given),.,95,.,.
CC1CC(C)CN(CCOc2ccc(Br)cc2)C1 (stereo not given),.,.,82,.
S=c1[nH]c(-c2ccccc2)cn1/N=C/c1ccccc1Br,.,.,.,68
COc1ccccc1/C=C/C(=O)NCC(=O)N/N=C(\CCC(=O)O)c1ccccc1,.,.,99,.
COc1ccc(C(C)=O)cc1CSc1nnc(-c2ccccc2O)n1-c1ccccc1,.,.,.,.
COC(=O)[C@@]1(Cc2ccc(F)cc2)[C@H]2c3cc(C(=O)N4CCCC4)n(Cc4ccc(C(F)(F)F)nc4)c3C[C@H]2CN1C(=O)c1ccccc1,.,.,87.3,.
O=C(Oc1cccc2ccccc12)c1ccco1,.,.,.,.
CCN(CC)C(=O)c1[nH]cnc1C(=O)N[C@@H](C)C(=O)OC(C)(C)C,.,.,.,.
COC(=O)C(O)(NC(=O)c1ccncc1)C(F)(F)F (stereo not given),/,.,/,/
Cc1ccc2c(c1)cc(CN(Cc1ccc3c(c1)OCO3)S(=O)(=O)c1ccccc1)c1nnnn12,.,.,99,.
